# Laboratory results: article PMC7862700, “An all-to-all approach to the identification of sequence-specific readers for epigenetic DNA modifications on cytosine”
# Columns and labels:
# Test in all cases: DAPPL (digital affinity profiling via proximity ligation, sequencing); 10 mM Tris-HCl pH 7.5, 50 mM NaCl, 1 mM DTT, 4% glycerol, room temperature, 30 min; GST-TFs on glutathione beads, 16-mer random dsDNA library, 0.1% formaldehyde crosslink after washing; high values mean tight binding
# FLI1 = target: T1, FLI1 (Homo sapiens, UniProt Q01543 1-452); conditions: protein: recombinant; tags: N-terminal GST; dsDNA, one strand shown
# T1 sequence: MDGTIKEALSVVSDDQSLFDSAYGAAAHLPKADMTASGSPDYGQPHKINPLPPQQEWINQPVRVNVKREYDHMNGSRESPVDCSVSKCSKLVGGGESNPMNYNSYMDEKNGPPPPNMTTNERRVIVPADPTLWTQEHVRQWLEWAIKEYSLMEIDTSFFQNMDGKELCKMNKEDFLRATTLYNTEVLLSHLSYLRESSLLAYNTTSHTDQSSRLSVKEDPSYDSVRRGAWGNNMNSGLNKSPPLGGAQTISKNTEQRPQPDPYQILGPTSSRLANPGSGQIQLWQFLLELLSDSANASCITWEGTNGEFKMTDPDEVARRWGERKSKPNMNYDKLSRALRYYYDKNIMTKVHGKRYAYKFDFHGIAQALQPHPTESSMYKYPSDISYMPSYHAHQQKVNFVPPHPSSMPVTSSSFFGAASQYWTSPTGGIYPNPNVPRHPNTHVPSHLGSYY
# Summary of the method: (§1)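 GST fusions of human transcription factors were expressed in yeast and captured with glutathione beads. Once given DNA barcodes and pooled alongside a tag-only sample, they were incubated for 30 min at room temperature with 200 nmole of a random double-stranded 16-mer DNA library in Tris/NaCl/DTT/glycerol buffer, then washed, crosslinked (0.1% formaldehyde), proximity-ligated, PCR-amplified and sequenced on an Illumina NextSeq500. The binding signal of each hexamer is its read frequency for a factor divided by its frequency for the tag-only sample.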
# ELK1 = target: T2, ELK1 (Homo sapiens, UniProt P19419 1-428); conditions: protein: recombinant; tags: N-terminal GST; dsDNA, one strand shown
# T2 sequence: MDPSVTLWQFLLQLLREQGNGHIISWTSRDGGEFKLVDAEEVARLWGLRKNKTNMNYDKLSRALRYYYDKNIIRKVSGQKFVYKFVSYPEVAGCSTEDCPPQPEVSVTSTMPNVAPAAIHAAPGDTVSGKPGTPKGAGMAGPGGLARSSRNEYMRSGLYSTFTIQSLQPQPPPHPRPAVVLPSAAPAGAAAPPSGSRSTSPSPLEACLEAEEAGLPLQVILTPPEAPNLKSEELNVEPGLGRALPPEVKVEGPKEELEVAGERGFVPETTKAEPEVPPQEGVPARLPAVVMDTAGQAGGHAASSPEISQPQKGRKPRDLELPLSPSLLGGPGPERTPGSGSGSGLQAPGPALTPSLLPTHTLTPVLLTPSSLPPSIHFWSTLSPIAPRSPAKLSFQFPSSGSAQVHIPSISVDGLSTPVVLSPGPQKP
# Summary of the method: as §1
# GABPA = target: T3, GABPA (Homo sapiens, UniProt Q06546 1-454); conditions: protein: recombinant; tags: N-terminal GST; dsDNA, one strand shown
# T3 sequence: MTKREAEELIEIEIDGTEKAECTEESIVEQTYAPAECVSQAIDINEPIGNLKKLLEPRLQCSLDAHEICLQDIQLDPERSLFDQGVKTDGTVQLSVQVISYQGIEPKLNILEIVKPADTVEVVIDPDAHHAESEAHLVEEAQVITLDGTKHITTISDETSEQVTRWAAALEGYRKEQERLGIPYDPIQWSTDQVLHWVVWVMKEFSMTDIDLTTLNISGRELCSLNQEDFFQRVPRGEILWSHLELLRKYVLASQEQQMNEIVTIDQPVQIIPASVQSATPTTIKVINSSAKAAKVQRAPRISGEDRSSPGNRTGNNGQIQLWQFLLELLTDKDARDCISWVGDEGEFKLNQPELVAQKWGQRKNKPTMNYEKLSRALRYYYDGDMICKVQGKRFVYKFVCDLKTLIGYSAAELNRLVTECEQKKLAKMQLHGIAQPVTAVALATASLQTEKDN
# Summary of the method: as §1
# ERG = target: T4, ERG (Homo sapiens, UniProt P11308 1-479); conditions: protein: recombinant; tags: N-terminal GST; dsDNA, one strand shown
# T4 sequence: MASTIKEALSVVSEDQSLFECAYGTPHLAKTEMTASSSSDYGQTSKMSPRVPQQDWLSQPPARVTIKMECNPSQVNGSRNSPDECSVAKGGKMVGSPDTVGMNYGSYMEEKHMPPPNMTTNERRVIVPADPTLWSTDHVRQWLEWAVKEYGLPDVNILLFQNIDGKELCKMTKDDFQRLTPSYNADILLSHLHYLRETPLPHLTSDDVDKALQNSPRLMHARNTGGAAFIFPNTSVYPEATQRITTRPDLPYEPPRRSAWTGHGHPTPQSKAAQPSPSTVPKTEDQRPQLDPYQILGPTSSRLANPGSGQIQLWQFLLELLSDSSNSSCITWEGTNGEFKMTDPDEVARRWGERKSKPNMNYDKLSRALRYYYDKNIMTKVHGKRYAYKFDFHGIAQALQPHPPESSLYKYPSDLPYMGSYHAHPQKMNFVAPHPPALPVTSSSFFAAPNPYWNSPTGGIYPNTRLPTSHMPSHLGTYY
# Summary of the method: as §1
# ELF1 = ELF1 (Homo sapiens, UniProt P32519 1-619); conditions: protein: recombinant; tags: N-terminal GST; dsDNA, one strand shown
# Summary of the method: as §1
# EHF = target: T5, EHF (Homo sapiens, UniProt Q9NZC4 1-300); conditions: protein: recombinant; tags: N-terminal GST; dsDNA, one strand shown
# T5 sequence: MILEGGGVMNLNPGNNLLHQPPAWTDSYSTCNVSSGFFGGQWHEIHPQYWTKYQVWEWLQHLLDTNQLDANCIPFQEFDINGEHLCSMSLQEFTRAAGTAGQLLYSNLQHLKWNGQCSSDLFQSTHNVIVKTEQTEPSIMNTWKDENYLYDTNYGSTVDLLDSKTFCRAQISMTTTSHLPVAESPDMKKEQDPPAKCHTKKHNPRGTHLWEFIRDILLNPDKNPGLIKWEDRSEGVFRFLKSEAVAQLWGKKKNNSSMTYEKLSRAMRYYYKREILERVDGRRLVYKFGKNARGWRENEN
# Summary of the method: as §1
# SPI1 = SPI1 (Homo sapiens, UniProt P17947 1-270); conditions: protein: recombinant; tags: N-terminal GST; dsDNA, one strand shown
# Summary of the method: as §1
# SPIB = SPIB (Homo sapiens, UniProt Q01892 1-262); conditions: protein: recombinant; tags: N-terminal GST; dsDNA, one strand shown
# Summary of the method: as §1
# ELK3 = target: T6, ELK3 (Homo sapiens, UniProt P41970 1-407); conditions: protein: recombinant; tags: N-terminal GST; dsDNA, one strand shown
# T6 sequence: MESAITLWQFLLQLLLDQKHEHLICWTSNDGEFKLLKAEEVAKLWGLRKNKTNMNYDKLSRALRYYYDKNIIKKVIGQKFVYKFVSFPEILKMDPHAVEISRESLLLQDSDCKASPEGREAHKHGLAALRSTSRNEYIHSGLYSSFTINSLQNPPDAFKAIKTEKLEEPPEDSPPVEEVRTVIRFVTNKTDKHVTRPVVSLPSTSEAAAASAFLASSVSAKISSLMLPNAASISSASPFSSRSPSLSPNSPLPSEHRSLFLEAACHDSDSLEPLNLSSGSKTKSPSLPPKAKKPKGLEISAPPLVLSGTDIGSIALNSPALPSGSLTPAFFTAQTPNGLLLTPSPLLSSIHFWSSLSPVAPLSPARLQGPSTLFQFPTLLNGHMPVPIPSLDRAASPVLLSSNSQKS
# Summary of the method: as §1
# FEV = target: T7, FEV (Homo sapiens, UniProt Q99581 1-238); conditions: protein: recombinant; tags: N-terminal GST; dsDNA, one strand shown
# T7 sequence: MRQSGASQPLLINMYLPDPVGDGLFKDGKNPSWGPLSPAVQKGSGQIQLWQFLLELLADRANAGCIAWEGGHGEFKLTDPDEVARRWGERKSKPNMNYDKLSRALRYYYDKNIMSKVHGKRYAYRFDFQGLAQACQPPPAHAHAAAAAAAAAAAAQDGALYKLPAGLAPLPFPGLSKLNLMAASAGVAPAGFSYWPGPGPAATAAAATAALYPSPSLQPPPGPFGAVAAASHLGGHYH
# Summary of the method: as §1
# ETV5 = ETV5 (Homo sapiens, UniProt P41161 1-510); conditions: protein: recombinant; tags: N-terminal GST; dsDNA, one strand shown
# Summary of the method: as §1
# HSF1 = HSF1 (Homo sapiens, UniProt Q00613 1-529); conditions: protein: recombinant; tags: N-terminal GST; chain copies: 3; dsDNA, one strand shown
# Summary of the method: as §1
# SPIC = target: T8, SPIC (Homo sapiens, UniProt Q8N5J4 1-248); conditions: protein: recombinant; tags: N-terminal GST; dsDNA, one strand shown
# T8 sequence: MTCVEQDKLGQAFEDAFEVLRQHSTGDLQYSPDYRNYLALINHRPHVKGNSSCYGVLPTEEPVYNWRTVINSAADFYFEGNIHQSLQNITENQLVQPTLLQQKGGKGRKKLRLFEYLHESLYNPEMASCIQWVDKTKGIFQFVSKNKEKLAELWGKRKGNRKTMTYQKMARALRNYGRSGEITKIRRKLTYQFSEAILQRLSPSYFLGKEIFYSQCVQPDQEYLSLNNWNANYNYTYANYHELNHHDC
# Summary of the method: as §1
# ELF4 = ELF4 (Homo sapiens, UniProt Q99607 1-663); conditions: protein: recombinant; tags: N-terminal GST; dsDNA, one strand shown
# Summary of the method: as §1
# ELK4 = target: T9, ELK4 (Homo sapiens, UniProt P28324-2 1-405); conditions: protein: recombinant; tags: N-terminal GST; dsDNA, one strand shown
# T9 sequence: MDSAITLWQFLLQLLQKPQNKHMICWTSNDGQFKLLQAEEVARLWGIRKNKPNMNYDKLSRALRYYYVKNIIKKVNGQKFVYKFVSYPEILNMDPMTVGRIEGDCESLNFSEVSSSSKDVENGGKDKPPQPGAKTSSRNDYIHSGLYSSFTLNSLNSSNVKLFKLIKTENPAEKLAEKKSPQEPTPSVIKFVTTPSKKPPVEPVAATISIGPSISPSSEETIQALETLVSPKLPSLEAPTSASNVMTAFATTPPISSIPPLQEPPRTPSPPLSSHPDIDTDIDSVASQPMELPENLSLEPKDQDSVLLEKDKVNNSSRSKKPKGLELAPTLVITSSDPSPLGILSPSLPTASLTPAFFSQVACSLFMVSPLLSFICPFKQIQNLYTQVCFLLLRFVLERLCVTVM
# Summary of the method: as §1
# ETV2 = target: T10, ETV2 (Homo sapiens, UniProt O00321 1-342); conditions: protein: recombinant; tags: N-terminal GST; dsDNA, one strand shown
# T10 sequence: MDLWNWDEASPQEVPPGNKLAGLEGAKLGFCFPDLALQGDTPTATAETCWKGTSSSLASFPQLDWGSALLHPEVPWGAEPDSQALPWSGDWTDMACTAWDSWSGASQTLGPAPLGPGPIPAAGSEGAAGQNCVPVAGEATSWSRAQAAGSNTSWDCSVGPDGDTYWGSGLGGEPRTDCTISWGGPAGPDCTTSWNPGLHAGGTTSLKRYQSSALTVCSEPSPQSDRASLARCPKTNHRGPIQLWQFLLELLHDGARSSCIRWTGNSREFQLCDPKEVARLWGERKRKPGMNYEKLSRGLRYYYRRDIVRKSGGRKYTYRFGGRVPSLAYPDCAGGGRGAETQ
# Summary of the method: as §1
# ELF3 = target: T11, ELF3 (Homo sapiens, UniProt P78545 1-371); conditions: protein: recombinant; tags: N-terminal GST; dsDNA, one strand shown
# T11 sequence: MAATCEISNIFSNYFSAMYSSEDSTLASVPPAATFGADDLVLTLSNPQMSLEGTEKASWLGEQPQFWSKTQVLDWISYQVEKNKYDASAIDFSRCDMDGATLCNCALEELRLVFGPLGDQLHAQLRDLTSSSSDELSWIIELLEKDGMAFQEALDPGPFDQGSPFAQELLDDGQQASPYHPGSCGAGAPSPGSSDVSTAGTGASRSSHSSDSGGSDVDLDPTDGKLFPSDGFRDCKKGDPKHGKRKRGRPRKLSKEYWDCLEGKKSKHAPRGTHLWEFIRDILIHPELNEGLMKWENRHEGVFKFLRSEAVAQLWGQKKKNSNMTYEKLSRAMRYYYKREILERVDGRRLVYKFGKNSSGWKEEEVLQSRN
# Summary of the method: as §1
# CRX = CRX (Homo sapiens, UniProt O43186 1-299); conditions: protein: recombinant; tags: N-terminal GST; dsDNA, one strand shown
# Summary of the method: as §1
# ETV1 = ETV1 (Homo sapiens, UniProt P50549 1-477); conditions: protein: recombinant; tags: N-terminal GST; dsDNA, one strand shown
# Summary of the method: as §1
# ETV1, sequence (P50549 whole entry): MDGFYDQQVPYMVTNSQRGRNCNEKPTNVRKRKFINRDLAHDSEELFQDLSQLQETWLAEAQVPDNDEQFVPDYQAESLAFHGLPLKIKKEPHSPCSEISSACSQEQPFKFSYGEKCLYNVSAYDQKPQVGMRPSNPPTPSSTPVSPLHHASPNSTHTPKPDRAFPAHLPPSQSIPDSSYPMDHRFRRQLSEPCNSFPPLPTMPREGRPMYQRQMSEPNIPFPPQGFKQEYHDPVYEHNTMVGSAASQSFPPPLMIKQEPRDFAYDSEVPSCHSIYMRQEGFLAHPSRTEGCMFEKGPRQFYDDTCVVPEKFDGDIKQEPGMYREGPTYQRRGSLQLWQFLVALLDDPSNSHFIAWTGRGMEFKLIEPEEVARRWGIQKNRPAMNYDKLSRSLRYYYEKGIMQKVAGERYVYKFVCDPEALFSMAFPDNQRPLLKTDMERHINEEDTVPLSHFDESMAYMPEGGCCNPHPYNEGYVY
# SPIB, sequence (Q01892 whole entry): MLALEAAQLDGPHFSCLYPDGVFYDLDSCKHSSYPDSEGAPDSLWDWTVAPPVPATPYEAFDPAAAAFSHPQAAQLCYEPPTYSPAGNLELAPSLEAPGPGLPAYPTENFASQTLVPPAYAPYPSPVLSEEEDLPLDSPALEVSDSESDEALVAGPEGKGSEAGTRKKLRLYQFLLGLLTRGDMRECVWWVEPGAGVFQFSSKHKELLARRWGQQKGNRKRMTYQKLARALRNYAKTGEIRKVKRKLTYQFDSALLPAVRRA
# ETV5, sequence (P41161 whole entry): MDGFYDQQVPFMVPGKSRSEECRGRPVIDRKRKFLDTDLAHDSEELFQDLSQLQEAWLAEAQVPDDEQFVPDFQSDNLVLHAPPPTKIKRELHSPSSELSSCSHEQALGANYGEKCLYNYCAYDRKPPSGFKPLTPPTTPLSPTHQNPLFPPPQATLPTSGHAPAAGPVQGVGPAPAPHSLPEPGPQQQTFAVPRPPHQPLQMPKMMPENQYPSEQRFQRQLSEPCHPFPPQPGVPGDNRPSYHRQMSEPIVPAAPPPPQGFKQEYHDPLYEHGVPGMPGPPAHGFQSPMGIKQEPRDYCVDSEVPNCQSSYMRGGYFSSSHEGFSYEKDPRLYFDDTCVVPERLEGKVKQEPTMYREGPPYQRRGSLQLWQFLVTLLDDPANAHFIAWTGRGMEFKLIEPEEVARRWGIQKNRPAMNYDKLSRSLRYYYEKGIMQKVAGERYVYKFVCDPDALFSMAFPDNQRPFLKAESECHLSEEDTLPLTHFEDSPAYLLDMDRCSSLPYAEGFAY
# ELF4, sequence (Q99607 whole entry): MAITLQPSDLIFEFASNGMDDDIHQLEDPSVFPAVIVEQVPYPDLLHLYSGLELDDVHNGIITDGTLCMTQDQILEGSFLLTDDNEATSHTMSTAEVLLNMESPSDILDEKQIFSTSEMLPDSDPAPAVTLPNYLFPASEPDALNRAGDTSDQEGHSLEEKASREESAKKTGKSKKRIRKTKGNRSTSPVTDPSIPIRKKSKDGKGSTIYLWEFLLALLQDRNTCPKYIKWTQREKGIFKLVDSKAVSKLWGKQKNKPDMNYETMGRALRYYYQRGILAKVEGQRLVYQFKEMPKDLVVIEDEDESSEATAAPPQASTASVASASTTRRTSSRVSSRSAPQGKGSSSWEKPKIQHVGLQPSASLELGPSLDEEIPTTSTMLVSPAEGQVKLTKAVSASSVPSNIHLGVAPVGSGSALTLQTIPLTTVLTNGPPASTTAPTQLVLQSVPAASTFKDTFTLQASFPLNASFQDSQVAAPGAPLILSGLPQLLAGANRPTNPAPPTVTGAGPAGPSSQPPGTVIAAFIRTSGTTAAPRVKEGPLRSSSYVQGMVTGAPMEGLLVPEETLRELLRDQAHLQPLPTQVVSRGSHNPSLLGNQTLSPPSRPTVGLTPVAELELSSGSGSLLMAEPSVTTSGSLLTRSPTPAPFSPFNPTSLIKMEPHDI
# CRX, sequence (O43186 whole entry): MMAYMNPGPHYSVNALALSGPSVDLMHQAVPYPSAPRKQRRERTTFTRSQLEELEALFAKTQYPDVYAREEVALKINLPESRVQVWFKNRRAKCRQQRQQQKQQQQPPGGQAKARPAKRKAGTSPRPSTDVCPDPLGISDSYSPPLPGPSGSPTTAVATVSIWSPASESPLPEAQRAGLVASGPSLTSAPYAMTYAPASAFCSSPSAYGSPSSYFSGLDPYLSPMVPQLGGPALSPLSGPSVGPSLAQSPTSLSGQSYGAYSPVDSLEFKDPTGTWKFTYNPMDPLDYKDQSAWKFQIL
# ELF1, sequence (P32519 whole entry): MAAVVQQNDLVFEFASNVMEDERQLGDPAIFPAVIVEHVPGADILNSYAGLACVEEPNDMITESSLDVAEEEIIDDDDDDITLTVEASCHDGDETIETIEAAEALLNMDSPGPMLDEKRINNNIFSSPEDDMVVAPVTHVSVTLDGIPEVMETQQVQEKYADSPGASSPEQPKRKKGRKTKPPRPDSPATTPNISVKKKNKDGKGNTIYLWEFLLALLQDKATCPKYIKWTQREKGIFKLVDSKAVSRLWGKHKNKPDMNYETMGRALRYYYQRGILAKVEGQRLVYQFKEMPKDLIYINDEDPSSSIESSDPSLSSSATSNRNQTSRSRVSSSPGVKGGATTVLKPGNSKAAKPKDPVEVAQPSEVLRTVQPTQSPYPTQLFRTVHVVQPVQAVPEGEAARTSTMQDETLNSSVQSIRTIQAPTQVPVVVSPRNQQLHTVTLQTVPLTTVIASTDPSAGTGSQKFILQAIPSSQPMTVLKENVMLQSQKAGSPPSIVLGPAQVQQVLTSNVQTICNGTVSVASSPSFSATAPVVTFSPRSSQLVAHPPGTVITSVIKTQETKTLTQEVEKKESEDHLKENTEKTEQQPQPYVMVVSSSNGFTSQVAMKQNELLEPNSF
# HSF1, sequence (Q00613 whole entry): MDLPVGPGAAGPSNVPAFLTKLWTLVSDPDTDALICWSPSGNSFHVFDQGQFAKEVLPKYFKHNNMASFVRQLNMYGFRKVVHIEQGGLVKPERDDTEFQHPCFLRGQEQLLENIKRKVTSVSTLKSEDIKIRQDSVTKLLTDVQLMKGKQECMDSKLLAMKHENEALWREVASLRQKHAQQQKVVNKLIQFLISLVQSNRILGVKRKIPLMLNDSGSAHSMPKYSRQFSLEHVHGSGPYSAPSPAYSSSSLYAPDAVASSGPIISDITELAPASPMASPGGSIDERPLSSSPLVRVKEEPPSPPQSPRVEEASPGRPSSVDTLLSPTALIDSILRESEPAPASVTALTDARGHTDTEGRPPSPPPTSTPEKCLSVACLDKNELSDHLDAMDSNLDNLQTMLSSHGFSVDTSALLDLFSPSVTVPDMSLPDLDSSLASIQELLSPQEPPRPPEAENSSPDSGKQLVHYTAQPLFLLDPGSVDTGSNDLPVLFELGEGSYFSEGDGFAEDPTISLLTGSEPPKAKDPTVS
sequence,measurement,setting,value
GACCTA,binding signal,FLI1,"1.18 fold enrichment (6-mer frequency, TF over GST control)"
same,binding signal,ELK1,"1.07 fold enrichment (6-mer frequency, TF over GST control)"
same,binding signal,GABPA,"1.17 fold enrichment (6-mer frequency, TF over GST control)"
same,binding signal,ERG,"1.11 fold enrichment (6-mer frequency, TF over GST control)"
same,binding signal,ELF1,"1.21 fold enrichment (6-mer frequency, TF over GST control)"
same,binding signal,EHF,"1.15 fold enrichment (6-mer frequency, TF over GST control)"
same,binding signal,SPI1,"1.02 fold enrichment (6-mer frequency, TF over GST control)"
same,binding signal,SPIB,"1.08 fold enrichment (6-mer frequency, TF over GST control)"
same,binding signal,ELK3,"1.21 fold enrichment (6-mer frequency, TF over GST control)"
same,binding signal,FEV,"1.17 fold enrichment (6-mer frequency, TF over GST control)"
same,binding signal,ETV5,"1.2 fold enrichment (6-mer frequency, TF over GST control)"
same,binding signal,HSF1,"1.06 fold enrichment (6-mer frequency, TF over GST control)"
same,binding signal,SPIC,"1.18 fold enrichment (6-mer frequency, TF over GST control)"
same,binding signal,ELF4,"1.24 fold enrichment (6-mer frequency, TF over GST control)"
same,binding signal,ELK4,"1.14 fold enrichment (6-mer frequency, TF over GST control)"
same,binding signal,ETV2,"1.26 fold enrichment (6-mer frequency, TF over GST control)"
same,binding signal,ELF3,"1.06 fold enrichment (6-mer frequency, TF over GST control)"
same,binding signal,CRX,"1.07 fold enrichment (6-mer frequency, TF over GST control)"
same,binding signal,ETV1,"1.16 fold enrichment (6-mer frequency, TF over GST control)"
